Several values for one entry are separate records, joined by “and”; a condition that tells them apart may be missing. Identical values can stand only once.

One assay concerns the target cAMP-dependent protein kinase catalytic subunit alpha (Homo sapiens) (UniProt P17612). To be noted: at 0.1 µM.
Take `Cn1c(-c2nonc2N)nc2cnccc21`: the inhibition turned out to be 2.05%.
The same measure, in the same setting: then `CS(=O)(=O)CCNCc1ccoc1-c1ccc2ncnc(Nc3ccc(OCc4ccccc4)cc3)c2c1`, with 1.55%; and `CN1CCN(Cc2ccc(-c3cc4ncnc(Nc5ccc(OCc6cccc(F)c6)c(Cl)c5)c4s3)o2)CC1`, with 1.2% and 3.28%.
For the compound `CC(C)c1ccc(-c2cc(-c3c[nH]nc3-c3ccccn3)ccn2)cc1`, the inhibition was found to be 1.32%.
Take `Nc1ncnc2occ(-c3ccc(NC(=O)Nc4cc(C(F)(F)F)ccc4F)cc3)c12`: the inhibition was 0.57% and -0.25%.
The same measure, in the same setting: then `COc1ccc2ncn(-c3cc(O[C@H](C)c4ccccc4C(F)(F)F)c(C(N)=O)s3)c2c1`, with 0.69%.
The same measure, in the same setting: then `N#Cc1cccc(Nc2ncc(-c3ccccc3)o2)c1`, with 0.96%; and `CS(=O)(=O)Nc1ccc(-c2ccc3c(NC(=O)C4CC4)n[nH]c3c2)cc1`, with 1.42%; and `Cc1nnc(-c2cccc(-c3ccc(C(=O)NCC4CC4)cc3)c2)o1`, with 1.83%.
In the case of `CC1(C)CC(n2cnc(-c3ccc(F)cc3)c2-c2ccnc(N)n2)CC(C)(C)N1`, the inhibition worked out at 0.29%.
Same read-out and setting: then `CC1=C(C(=O)Nc2ccc3[nH]nc(C)c3c2)C(c2ccc(C(F)(F)F)cc2)CC(=O)N1` (configuration not stated), with 3.3%.
`NC(=O)c1ccc2c(-c3ccnc(NCCCO)n3)c(-c3ccc(F)cc3)nn2c1`: the inhibition amounted to 2.22%.
As for `COc1cc(N2CCN(C(C)C)CC2)ccc1Nc1nc(Nc2cccc3ncccc23)c2cc[nH]c2n1`, the inhibition is 0.01%.
Regarding `FC(F)(F)CNc1nccc(-c2cnn3ncccc23)n1`, the inhibition was 2.98%.
Still for that read-out and setting: with `CCN1CCC(C(=O)Nc2n[nH]c3nnc(-c4cccc(F)c4F)cc23)CC1` the figure was 0.16%.

The target is the same in the next assay. To be noted: at 1 µM.
On to `CCCNc1cccc(-n2ncc3c(N/N=C/c4ccncc4)ncnc32)c1`, for which the inhibition was found to be 3.62%.
The same measure, in the same setting: then `O=C(O[C@H]1CN[C@H](C#Cc2cc3ncnc(Nc4ccc(OCc5cccc(F)c5)c(Cl)c4)c3s2)C1)N1CCOCC1`, with 3.33%; and `Cc1cc(O)cc(C)c1/C=C/c1cncc(C(=O)OC(C)(C)C)c1`, with 3.63%; and `O=C(O[C@H]1CN[C@H](C#Cc2cc3ncnc(Nc4ccc5c(cnn5Cc5ccccc5)c4)c3s2)C1)N1CCOCC1`, with 1.15%.
On the same count and under the same terms, with `Cc1ccc(-c2cc3c(NC(=O)C4CC4)ncnc3o2)cc1` the figure was 1.5%; with `COc1cc(Nc2ncc(-c3ccccc3)o2)cc(OC)c1`, 1.67%.
Same read-out and setting: then `CCOc1ccc2c(-c3ccnc(Nc4cc(OC)cc(C(F)(F)F)c4)n3)cnn2n1`, with 3.91%; and `COC(=O)Nc1nc2ccc(Oc3ccc(NC(=O)Nc4cc(C(F)(F)F)ccc4F)cc3)cc2s1`, with 0.64%.
For `COC(=O)Nc1nc2cc(Oc3ccc(NC(=O)Nc4ccccc4)cc3)ccc2[nH]1`, the inhibition was found to be 2.15%.
Same read-out and setting: with `CCn1c(-c2nonc2N)nc2cncc(C(=O)NCCNC)c21` the figure was 78.2%; with `COc1ccc(Nc2ncc(-c3ccccc3)o2)cc1OC`, 1.87%.
Same read-out and setting: then `N#Cc1ccc2c(-c3ccnc(NC4CC4)n3)c(-c3ccc(F)cc3)nn2c1`, with 0.4%; and `Fc1cccc(COc2ccc(Nc3ncncc3C#Cc3ccccc3)cc2Cl)c1`, with 2.57%; and `CNC(=O)c1ncccc1Nc1nc(Nc2cc3c(cc2OC)CCCN3C(=O)CN(C)C)nc2[nH]ccc12`, with 2.56%.
On to `NS(=O)(=O)c1cccc(N/C=C2\C(=O)Nc3ccccc32)c1`, for which the inhibition turned out to be 1.62%.
In the case of `CS(=O)(=O)CCNCc1ccc(-c2ccc3ncnc(Nc4ccc(OCc5ccccc5)cc4)c3c2)o1`, the inhibition was 2.45%.
The same measure, in the same setting: with `Cn1c(-c2nonc2N)nc2cnccc21` the figure was 6.79%; with `CS(=O)(=O)CCNCc1ccoc1-c1ccc2ncnc(Nc3ccc(OCc4ccccc4)cc3)c2c1`, 1.02%.
On the same count and under the same terms, then `CN1CCN(Cc2ccc(-c3cc4ncnc(Nc5ccc(OCc6cccc(F)c6)c(Cl)c5)c4s3)o2)CC1`, with 5.56% and 3.03%; and `CC(C)c1ccc(-c2cc(-c3c[nH]nc3-c3ccccn3)ccn2)cc1`, with 2.36%.
In the case of `Nc1ncnc2occ(-c3ccc(NC(=O)Nc4cc(C(F)(F)F)ccc4F)cc3)c12`, the inhibition is 1.31% and -1.17%.
The same measure, in the same setting: then `COc1ccc2ncn(-c3cc(O[C@H](C)c4ccccc4C(F)(F)F)c(C(N)=O)s3)c2c1`, with 0.52%.
The same measure, in the same setting: then `N#Cc1cccc(Nc2ncc(-c3ccccc3)o2)c1`, with 1.68%; and `CS(=O)(=O)Nc1ccc(-c2ccc3c(NC(=O)C4CC4)n[nH]c3c2)cc1`, with 1.85%; and `Cc1nnc(-c2cccc(-c3ccc(C(=O)NCC4CC4)cc3)c2)o1`, with 2.07%.
As for `CC1(C)CC(n2cnc(-c3ccc(F)cc3)c2-c2ccnc(N)n2)CC(C)(C)N1`, the inhibition stood at 4.01%.
Consider `CC1=C(C(=O)Nc2ccc3[nH]nc(C)c3c2)C(c2ccc(C(F)(F)F)cc2)CC(=O)N1` (configuration not stated), for which the inhibition amounted to 26.6%.
With `NC(=O)c1ccc2c(-c3ccnc(NCCCO)n3)c(-c3ccc(F)cc3)nn2c1`, the inhibition amounted to 2.01%.
Still for that read-out and setting: then `COc1cc(N2CCN(C(C)C)CC2)ccc1Nc1nc(Nc2cccc3ncccc23)c2cc[nH]c2n1`, with 0.68%; and `FC(F)(F)CNc1nccc(-c2cnn3ncccc23)n1`, with 2.52%; and `CCN1CCC(C(=O)Nc2n[nH]c3nnc(-c4cccc(F)c4F)cc23)CC1`, with 0.64%.

A further assay addresses Protein kinase C alpha type (Homo sapiens) (UniProt P17252). To be noted: at 0.1 µM.
Regarding `CCCNc1cccc(-n2ncc3c(N/N=C/c4ccncc4)ncnc32)c1`, the inhibition is 0.98%.
On to `O=C(O[C@H]1CN[C@H](C#Cc2cc3ncnc(Nc4ccc(OCc5cccc(F)c5)c(Cl)c4)c3s2)C1)N1CCOCC1`, for which the inhibition came out at 0.97%.
Still for that read-out and setting: then `Cc1cc(O)cc(C)c1/C=C/c1cncc(C(=O)OC(C)(C)C)c1`, with 0.14%.
On to `O=C(O[C@H]1CN[C@H](C#Cc2cc3ncnc(Nc4ccc5c(cnn5Cc5ccccc5)c4)c3s2)C1)N1CCOCC1`, for which the inhibition was found to be 0.54%.
With `Cc1ccc(-c2cc3c(NC(=O)C4CC4)ncnc3o2)cc1`, the inhibition amounted to 0.9%.
Consider `COc1cc(Nc2ncc(-c3ccccc3)o2)cc(OC)c1`, for which the inhibition was determined as 1.19%.
Consider `CCOc1ccc2c(-c3ccnc(Nc4cc(OC)cc(C(F)(F)F)c4)n3)cnn2n1`, for which the inhibition turned out to be 0.42%.
On to `COC(=O)Nc1nc2ccc(Oc3ccc(NC(=O)Nc4cc(C(F)(F)F)ccc4F)cc3)cc2s1`, for which the inhibition was -0.14%.
Same read-out and setting: then `COC(=O)Nc1nc2cc(Oc3ccc(NC(=O)Nc4ccccc4)cc3)ccc2[nH]1`, with -0.02%.
On the same count and under the same terms, with `CCn1c(-c2nonc2N)nc2cncc(C(=O)NCCNC)c21` the figure was 15.5%; with `COc1ccc(Nc2ncc(-c3ccccc3)o2)cc1OC`, 1.08%.
In the case of `N#Cc1ccc2c(-c3ccnc(NC4CC4)n3)c(-c3ccc(F)cc3)nn2c1`, the inhibition was found to be 0.15%.
The same measure, in the same setting: then `Fc1cccc(COc2ccc(Nc3ncncc3C#Cc3ccccc3)cc2Cl)c1`, with 1.03%.
Same read-out and setting: with `CNC(=O)c1ncccc1Nc1nc(Nc2cc3c(cc2OC)CCCN3C(=O)CN(C)C)nc2[nH]ccc12` the figure was 1.68%.
For `NS(=O)(=O)c1cccc(N/C=C2\C(=O)Nc3ccccc32)c1`, the inhibition was determined as 0.98%.
With `CS(=O)(=O)CCNCc1ccc(-c2ccc3ncnc(Nc4ccc(OCc5ccccc5)cc4)c3c2)o1`, the inhibition is 0.5%.
Regarding `Cn1c(-c2nonc2N)nc2cnccc21`, the inhibition is 0.48%.
Turning to `CS(=O)(=O)CCNCc1ccoc1-c1ccc2ncnc(Nc3ccc(OCc4ccccc4)cc3)c2c1`, the inhibition is -0.16%.
Same read-out and setting: then `CN1CCN(Cc2ccc(-c3cc4ncnc(Nc5ccc(OCc6cccc(F)c6)c(Cl)c5)c4s3)o2)CC1`, with 0.64% and 0.88%.
For the compound `CC(C)c1ccc(-c2cc(-c3c[nH]nc3-c3ccccn3)ccn2)cc1`, the inhibition came out at 0.02%.
Still for that read-out and setting: then `Nc1ncnc2occ(-c3ccc(NC(=O)Nc4cc(C(F)(F)F)ccc4F)cc3)c12`, with 0.16% and -0.04%; and `COc1ccc2ncn(-c3cc(O[C@H](C)c4ccccc4C(F)(F)F)c(C(N)=O)s3)c2c1`, with 0.07%; and `N#Cc1cccc(Nc2ncc(-c3ccccc3)o2)c1`, with -0.44%.
Same read-out and setting: with `CS(=O)(=O)Nc1ccc(-c2ccc3c(NC(=O)C4CC4)n[nH]c3c2)cc1` the figure was 1.17%.
`Cc1nnc(-c2cccc(-c3ccc(C(=O)NCC4CC4)cc3)c2)o1`: the inhibition stood at 0.65%.
On the same count and under the same terms, then `CC1(C)CC(n2cnc(-c3ccc(F)cc3)c2-c2ccnc(N)n2)CC(C)(C)N1`, with 0.96%; and `CC1=C(C(=O)Nc2ccc3[nH]nc(C)c3c2)C(c2ccc(C(F)(F)F)cc2)CC(=O)N1` (configuration not stated), with 0.72%; and `NC(=O)c1ccc2c(-c3ccnc(NCCCO)n3)c(-c3ccc(F)cc3)nn2c1`, with 1.39%.
Consider `COc1cc(N2CCN(C(C)C)CC2)ccc1Nc1nc(Nc2cccc3ncccc23)c2cc[nH]c2n1`, for which the inhibition was -0.39%.
As to `FC(F)(F)CNc1nccc(-c2cnn3ncccc23)n1`, the inhibition was found to be 1.22%.
On the same count and under the same terms, then `CCN1CCC(C(=O)Nc2n[nH]c3nnc(-c4cccc(F)c4F)cc23)CC1`, with -0.7%.

The values are drawn from ChEMBL document CHEMBL1961873, “Compounds: GSK PKIS; Assays: Nanosyn kinase panel” (2012).
